# Experimental data from PubChem BioAssay (NCATS).
# Records with an inconclusive call do not appear. Entries that show only a call come without a potency. Active and inactive are the calls of the source. Calls follow the shape of the dose curve; as a rule, active = well fitted inhibition curve with a large enough effect; inconclusive = small, poorly fitted or top-dose-only effect; inactive = flat fitted curve, though single readings scatter.
# Key:
# [1] = target: Voltage-gated inwardly rectifying potassium channel KCNH2 (Homo sapiens) (UniProt Q12809); assay: qHTS Assay for Small Molecule Inhibitors of the Human hERG Channel Activity (AID 588834);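 also: lower thallium flux fluorescence means stronger hERG block; nearly all actives have a fitted effect of over 50% in size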; also: potency is read from the fitted curve at half-maximal effect
# Method in brief: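 U2OS cells BacMam-transduced with hERG, 2000 cells/well, compound ~10 min at 37 °C before stimulation buffer. FluxOR thallium flux fluorescence read kinetically on FDSS; decrease indicates block; AC50 from Hill fits.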
# [2] = target: Luciferin 4-monooxygenase (Photinus pyralis) (UniProt P08659); assay: Biochemical firefly luciferase enzyme assay for NPC (AID 624030);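 also: purified P. pyralis luciferase at 10 nM with luciferin and ATP substrate; series mostly up to about 59 µM; nearly all actives have a fitted effect of over 70% in size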
# Method in brief: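 Direct inhibition of firefly luciferase enzyme (10 nM final, 50 mM Tris Acetate) assessed by luminescence within 5 minutes. Percent activity scaled between DMSO and PTC124 positive control, with concentration-effect curves classified by fit quality and response.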
# Voltage-gated inwardly rectifying potassium channel KCNH2 (Homo sapiens), sequence (Q12809 whole entry, looked up): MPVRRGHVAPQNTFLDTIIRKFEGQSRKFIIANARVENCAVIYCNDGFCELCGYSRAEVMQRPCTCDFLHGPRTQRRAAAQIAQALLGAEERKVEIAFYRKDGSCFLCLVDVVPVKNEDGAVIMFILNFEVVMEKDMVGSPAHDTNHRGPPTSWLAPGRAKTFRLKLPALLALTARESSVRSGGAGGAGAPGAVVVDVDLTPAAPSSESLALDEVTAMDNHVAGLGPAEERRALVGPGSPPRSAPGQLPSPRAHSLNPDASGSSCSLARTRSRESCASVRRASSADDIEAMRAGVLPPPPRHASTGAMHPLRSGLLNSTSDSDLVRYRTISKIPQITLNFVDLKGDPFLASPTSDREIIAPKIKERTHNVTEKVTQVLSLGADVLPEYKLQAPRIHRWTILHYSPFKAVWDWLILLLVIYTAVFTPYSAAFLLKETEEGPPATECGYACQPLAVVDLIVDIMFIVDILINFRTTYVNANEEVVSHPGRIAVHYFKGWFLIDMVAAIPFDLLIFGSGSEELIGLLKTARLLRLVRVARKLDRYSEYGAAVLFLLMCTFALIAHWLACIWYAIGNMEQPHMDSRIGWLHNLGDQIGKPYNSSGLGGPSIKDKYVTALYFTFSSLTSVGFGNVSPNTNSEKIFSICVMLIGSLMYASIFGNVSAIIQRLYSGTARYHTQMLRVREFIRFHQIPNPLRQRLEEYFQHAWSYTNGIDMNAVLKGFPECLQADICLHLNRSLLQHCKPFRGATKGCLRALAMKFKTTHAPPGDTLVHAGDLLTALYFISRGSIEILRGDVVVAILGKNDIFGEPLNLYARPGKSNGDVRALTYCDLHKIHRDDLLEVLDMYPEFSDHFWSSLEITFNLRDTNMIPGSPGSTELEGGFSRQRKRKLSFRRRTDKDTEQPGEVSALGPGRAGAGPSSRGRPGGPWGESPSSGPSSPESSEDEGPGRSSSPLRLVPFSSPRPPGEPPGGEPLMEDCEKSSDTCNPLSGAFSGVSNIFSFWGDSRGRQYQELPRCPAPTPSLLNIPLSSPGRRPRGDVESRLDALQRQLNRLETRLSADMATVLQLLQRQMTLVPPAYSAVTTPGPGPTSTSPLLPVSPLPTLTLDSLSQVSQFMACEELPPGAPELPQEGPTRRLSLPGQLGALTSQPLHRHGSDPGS
# Luciferin 4-monooxygenase (Photinus pyralis), sequence (P08659 whole entry, looked up): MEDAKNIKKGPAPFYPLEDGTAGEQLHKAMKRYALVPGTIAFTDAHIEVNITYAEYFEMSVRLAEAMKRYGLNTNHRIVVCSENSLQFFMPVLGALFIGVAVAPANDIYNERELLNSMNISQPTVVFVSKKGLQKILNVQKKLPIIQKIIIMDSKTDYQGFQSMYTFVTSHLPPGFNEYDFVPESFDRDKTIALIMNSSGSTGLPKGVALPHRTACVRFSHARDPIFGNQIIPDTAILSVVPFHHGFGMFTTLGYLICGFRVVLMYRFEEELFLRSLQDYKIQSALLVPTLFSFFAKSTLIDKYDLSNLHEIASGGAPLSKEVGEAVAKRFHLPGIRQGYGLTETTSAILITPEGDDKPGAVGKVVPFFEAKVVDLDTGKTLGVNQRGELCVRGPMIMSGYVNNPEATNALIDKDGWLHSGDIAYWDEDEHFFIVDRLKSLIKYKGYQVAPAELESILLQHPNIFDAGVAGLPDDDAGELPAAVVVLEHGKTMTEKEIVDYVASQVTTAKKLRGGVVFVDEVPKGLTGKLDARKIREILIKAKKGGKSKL
Compound,Potency [1],Potency [2]
CC(C)C[C@@H](N)C(=O)O,inactive,inactive
O=C(O)c1ccccc1C(=O)Nc1ccc(S(=O)(=O)Nc2nccs2)cc1,inactive,inactive
CCOC(=O)c1cccnc1,inactive,inactive
CN(C/C=C/C#CC(C)(C)C)Cc1cccc2ccccc12,12.6 µM (active),inactive
Nc1ncnc(Nc2ccccc2)n1,inactive,inactive
CCCCC1(COC(=O)CCC(=O)O)C(=O)N(c2ccccc2)N(c2ccccc2)C1=O,inactive,inactive
C[C@@H]1CCC[C@H](C)N1,inactive,inactive
NC(=O)CCCCC1CCSS1 (stereo not given),inactive,inactive
O=C(NCCCN1CCOCC1)c1ccc(Cl)cc1,inactive,inactive
CC(N)CCCC(C)(C)O (stereo not given),inactive,inactive
CCCCCCCC(=O)OCC(O)CO (stereo not given),inactive,inactive
Cc1ccsc1C(=CCCN1CCC[C@@H](C(=O)O)C1)c1sccc1C,inactive,inactive
O=C(O)CCC(=O)O,inactive,inactive
Cc1ncc(CO)c(CN)c1O,inactive,inactive
CN(C(=O)c1c(O)c2ccccc2n(C)c1=O)c1ccccc1,inactive,inactive
O=C(O)c1cc(=O)c2ccccc2o1,inactive,inactive
O=C(O)CCCc1ccccc1,inactive,inactive
CC(=O)N(CC(O)CO)c1c(I)c(C(=O)NCC(O)CO)c(I)c(C(=O)NCC(O)CO)c1I (stereo not given),inactive,inactive
Nc1c2c(nc3c1CCC3)CCCC2,inactive,inactive
Cc1cc(-n2nc3ccc(Cl)cc3n2)c(O)c(C(C)(C)C)c1,inactive,inactive
CC(C)CCCC(C)CCCC(C)CCCCC(C)CCCC(C)CCCC(C)C (stereo not given),inactive,inactive
O=C(O)c1ccc(OCCCOc2ccc(C(=O)O)cc2)cc1,inactive,inactive
O=C(CN1CCNCC1)NC1CCCCC1,inactive,inactive
Cc1cc(C)c(NC(=O)CN(CC(=O)O)CC(=O)O)c(C)c1Br,inactive,inactive
NS(=O)(=O)c1cc2c(cc1C(F)(F)F)NCNS2(=O)=O,inactive,inactive
CC(CN(C)C)C(C)(O)Cc1ccc(Cl)cc1 (stereo not given),14.1 µM (active),inactive
NS(=O)(=O)c1ccc(C(=O)O)cc1,inactive,inactive

Compound,Potency [1],Potency [2]
Nc1ncnc2c1ncn2[C@@H]1O[C@H](COP(=O)(O)O)[C@@H](O)[C@H]1O,inactive,inactive
COc1ccc(C(=O)NCc2ccc(OCCN(C)C)cc2)cc1OC,inactive,inactive
CC(=O)NCc1c(I)c(NC(C)=O)c(I)c(C(=O)O)c1I,inactive,inactive
CCN(CC)CCOC(=O)C(c1ccccc1)c1ccccc1,2 µM (active),inactive
CC(=O)OC[C@H]1O[C@@](COC(C)=O)(O[C@H]2O[C@H](COC(C)=O)[C@@H](OC(C)=O)[C@H](OC(C)=O)[C@H]2OC(C)=O)[C@@H](OC(C)=O)[C@@H]1OC(C)=O,inactive,inactive
Cc1c(I)c(=O)n(-c2ccccc2)n1C,inactive,inactive
CC1CCN(CCCC(=O)c2ccc(F)cc2)CC1,,inactive
CC(CSC(=O)c1ccccc1)C(=O)N1C[C@@H](Sc2ccccc2)C[C@H]1C(=O)O (stereo not given in full),inactive,inactive
COc1ccccc1Oc1c(NS(=O)(=O)c2ccc(C(C)(C)C)cc2)nc(-c2ncccn2)nc1OCCO,inactive,inactive
CCCOC(=O)c1ccc(N)cc1,inactive,inactive
O=c1[nH]c2cc(C(F)(F)F)c(N3CCOCC3)cc2n(CP(=O)(O)O)c1=O,inactive,inactive
O=c1[nH]cnc2nc[nH]c12,inactive,inactive
COc1ccccc1OC(=O)Oc1ccccc1OC,inactive,inactive
NCC1CCC(C(=O)Oc2ccc(CCC(=O)O)cc2)CC1 (stereo not given),inactive,inactive
CN/C(=C\[N+](=O)[O-])NCCSCc1csc(CN(C)C)n1,inactive,inactive
COC(=O)c1ccccc1C(=O)c1ccc(OCCN2CCCCC2)cc1,inactive,inactive
C[C@@H]1O[C@@H](OC[C@H]2O[C@@H](Oc3c(-c4ccc(O)c(O)c4)oc4cc(O)cc(O)c4c3=O)[C@H](O)[C@@H](O)[C@@H]2O)[C@H](O)[C@H](O)[C@H]1O,inactive,inactive
CCCCCCCCCCCCCCCCN,,inactive
CC(=O)N[C@@H](Cc1ccc(O)cc1)C(=O)O,inactive,inactive
Cc1[nH]c(C)c(Cl)c(=O)c1Cl,inactive,inactive
CC(C(=O)O)c1ccc2c(c1)Cc1cccnc1O2 (stereo not given),inactive,inactive
CCOC(=O)[C@H](CCc1ccccc1)N[C@@H](C)C(=O)N1CCC[C@H]1C(=O)O,inactive,inactive
O=C(O)Cc1cn(-c2ccccc2)nc1-c1ccc(Cl)cc1,inactive,inactive
Cn1c([N+](=O)[O-])cnc1COC(N)=O,inactive,inactive
COc1cc(O)cc(O)c1,inactive,inactive
Cc1c(NC(C)C)c(=O)n(-c2ccccc2)n1C,,inactive
NCc1ccc(S(N)(=O)=O)cc1,inactive,inactive
